Source: PubChem BioAssay
An excerpt weighted towards active compounds, which were near 3.6% of everything screened.
mHTT-CaM PPI inh = mutant huntingtin-calmodulin interaction inhibitors – biochemical, AlphaScreen, primary screen; P42858; AlphaScreen His-mHTT/GST-CaM binding, luminescence; inhibition, % at 15 µM; 190,000 compounds, 3.6% hits
Pf apPOL block = Pf-apPOL inhibitors, biochemical, fluorescence. Plasmodium falciparum apicoplast DNA polymerase (apPOL). Recombinant Pf-apPOL, molecular beacon fluorescence, 1.5 h. inhibition, % at 10 µM. 210,000 compounds, 0.25% hits
Of the large screens only hits and unclear results are named; the others gave an inactive call; ! = a repeat was not active. No stated cut-off is given here; in the data, active means inhibition above about 50%; inactive means the rest.

O=C(NCc1cccs1)c1cc2n(n1)CCCC2	none
COc1ccc(-c2[nH]ncc2Oc2ccc(F)cc2)c(O)c1	none
Cc1ccc(NCCNS(=O)(=O)c2ccc(-c3csc(C)n3)s2)nn1	mHTT-CaM PPI inh 99
CC(C)CN1CCn2cc(C(=O)N3CCN(c4ccccc4F)CC3)nc2C1	none
Cc1ccc(COc2ccc(/C=C3\C(=O)NN(c4ccccc4)C3=O)cc2)cc1	none
COc1cc(/C=N/NC(N)=S)cc(OC)c1	none (no result: Pf apPOL block)
COc1ccc(-n2nc3c(c2NC(C)=O)CSC3)cc1	none
CCCN1C(=O)Cc2cc(C(=O)N3CCN(c4ccc(F)cc4)CC3)ccc21	mHTT-CaM PPI inh 51
COc1ccc(-c2csc(NCc3ccccc3)n2)cc1	none (no result: Pf apPOL block)
COCCN=C1Nc2ccccc2NC12CCCN(C(=O)c1ccc(OC)c(OC)c1)C2 (centres undefined)	none
O=C(COc1ccccc1)Nc1c2c(nn1-c1ccc([N+](=O)[O-])cc1)CSC2	none
CCOC(=O)c1nn(-c2ccc(C)cc2)c(=O)cc1NC(=O)c1cc(Cl)ccc1OC	none
COc1cc(SC)ccc1C(=O)Nc1nc2ccc(S(C)(=O)=O)cc2s1	mHTT-CaM PPI inh 63
Cc1cccc(NC(=O)c2ccc(N3CCNC(c4ccccc4)C3)nc2)c1 (centres undefined)	none
CCn1cc(NC(=O)NCCc2c[nH]c3ccccc23)c2ccccc21	mHTT-CaM PPI inh 72
Cc1cccc(NC(=O)/C(=C\c2ccc3c(c2)OCO3)NC(=O)c2ccccc2Cl)c1	none
C=C(C)Cn1c(C(=O)N2CCN(C)CC2)cc2sc(C)cc21	none
O=C(NCc1ccc(F)cc1)NCC(O)C1CCCCC1 (centres undefined)	none
Cc1cccc(NS(=O)(=O)c2c(C)cc(C)cc2C)c1	none
CCc1ccc(-n2[nH]c3c(cnc4ccc(C(=O)N5CCCC5)cc43)c2=O)cc1	none
CC/C(O)=C(/C#N)c1nc2ccccc2[nH]1	none
COc1ccc(C2CC(c3ccc(C)cc3)Nc3ncnn32)c(OC)c1OC (centres undefined)	none
CN(C)Cc1c(O)ccc2c(=O)c(Oc3ccc4ccccc4c3)c(C(F)(F)F)oc12	mHTT-CaM PPI inh 76
CN1C(=O)S/C(=C/c2ccc(N3CCCCC3)cc2)C1=O	none
CC1C(=O)N(Cc2cn(CCC3OCCCO3)nn2)CCS(=O)(=O)N1Cc1ccc(-c2cccc(N(C)C)c2)cc1 (centres undefined)	none
Cn1nc(-c2nc(C3CC3)no2)c2c1CCN(C(=O)c1ccc(Cl)cc1)C2	none
COc1ccc(-c2ccc(CN3C(CC(C)C)C(=O)N(Cc4cn(CCC5OCCCO5)nn4)CCS3(=O)=O)cc2)cc1OC (centres undefined)	none
COc1ccc(N2CCN(c3ncc4c(n3)CCN(Cc3ccccc3C)C4)CC2)cc1	none
CNC(=O)c1cc(Nc2nnc(-c3ccc(O)cc3)c3ccccc23)ccc1OC	none
CCC(C)(C(=O)NC1CCCCC1)N(Cc1cccs1)C(=O)Cc1c[nH]c2ccccc12 (centres undefined)	none
Cc1ccc2cccc(NC(=O)C(F)(F)F)c2n1	none
CC1=C/C(=C\c2ccc(-c3ccccc3[N+](=O)[O-])o2)C(=O)O1	mHTT-CaM PPI inh 51
O=C(c1ccccc1F)N1CCC(n2nc(-c3ccsc3)ccc2=O)CC1	mHTT-CaM PPI inh 86.0
Cn1nc(COc2ccccc2)c2c1CCN(Cc1ccoc1)C2	mHTT-CaM PPI inh 67
Cc1cccc(NC(c2ccccc2[N+](=O)[O-])c2ccc3ccc(C)nc3c2O)n1 (centres undefined)	mHTT-CaM PPI inh 75
Cc1cccc(OCC(=O)N2CCCC2c2nc(-c3cccc(Cl)c3)no2)c1 (centres undefined)	mHTT-CaM PPI inh 78
O=C(Nc1ccc(N2CCOCC2)c(Cl)c1)c1ncn[nH]1	mHTT-CaM PPI inh 82
CC(CC(F)(F)F)C(=O)NC1CCc2[nH]c3ccc(Br)cc3c2C1 (centres undefined)	none
CCC(=O)NCCc1csc(C2CCCN(C(=O)c3ccoc3)C2)n1 (centres undefined)	none
N#CCSc1nc(-c2ccccc2)c(-c2ccccc2)o1	Pf apPOL block 92!
CCC(=O)N(C)CC(=O)N1N=C(c2ccc(C)c(C)c2)CC1c1ccc(C)cc1 (centres undefined)	none
COc1cccc(N2CCN(C(=O)c3sc4cccc(F)c4c3OC)CC2)c1	none
COc1ccc(-c2cn3ccn(-c4ccc(F)cc4)c(=O)c3n2)cc1	none
O=S(=O)(NCc1cccnc1)c1ccc2[nH]c3c(c2c1)CCCC3	none
Cc1cc(C)c2ccc(NN)nc2c1O	mHTT-CaM PPI inh 84.9
CCCCC(=O)NC(c1ccco1)c1cc([N+](=O)[O-])c2cccnc2c1O (centres undefined)	mHTT-CaM PPI inh 100
COc1ccc(CNc2cc(-c3ccccc3)ccc2OC)cc1O	mHTT-CaM PPI inh 76.0
COCCN1C(=O)CCc2cc(NS(=O)(=O)c3c(C)cccc3Cl)ccc21	none
CC(C)C1C(=O)N(Cc2cn(Cc3ccco3)nn2)CCS(=O)(=O)N1Cc1ccc(-c2ccc(F)cc2)cc1 (centres undefined)	mHTT-CaM PPI inh 69
Cn1c(SCC(=O)N2CCOCC2)nnc1-c1ccc(=O)n(C)c1	none
O=C1c2ccccc2-c2onc3ccc(Cl)c1c23	none
OC(COCCC12CC3CC(CC(C3)C1)C2)CN1CCN(c2ccccc2F)CC1 (centres undefined)	mHTT-CaM PPI inh 53
CC(C)N1C(=O)C(C)(C(=O)NCc2ccccc2)Oc2cccnc21 (centres undefined)	none
O=C(NC1CC1)C1CCN(c2cnc3nccnc3c2)CC1	none
CCC(=O)N(C)CC(=O)N1N=C(c2ccc(F)cc2)CC1c1ccc(F)cc1 (centres undefined)	mHTT-CaM PPI inh 66
Cc1ccc(C2CC(c3ccccc3F)=NN2C(=O)CN2CCOCC2)c(C)c1 (centres undefined)	mHTT-CaM PPI inh 83
N#CC(=C(O)CCCN1C(=O)c2ccccc2C1=O)c1nc2ccccc2[nH]1	none
O=C(NCc1ccc(F)cc1)N1CCC2(CC1)Nc1ccccc1-n1cccc12	mHTT-CaM PPI inh 56.1
CC(C)(C)NC(=O)CN(c1cc(C(F)(F)F)ccc1Cl)S(C)(=O)=O	none
COCCn1cc2c3c(cccc31)CN(C(=O)c1ccccc1Cl)CC2	none
O=C(Cn1ccc2ccccc21)N1CCN(c2ccc(-c3ccccn3)nn2)CC1	none
Cc1ccccc1-n1nnnc1C(c1ccccc1)N(C)Cc1ccc(F)cc1 (centres undefined)	none
CCOCC(=O)N1CCc2cn(CC)c3cccc(c23)C1	none
COc1ccc(Cl)cc1S(=O)(=O)Nc1ccc2c(c1)NC(=O)C(C)(C)CO2	mHTT-CaM PPI inh 69
CC(=O)NCc1csc(C2CCCN(S(=O)(=O)c3cccc(C)c3)C2)n1 (centres undefined)	none
COCCn1cc2c3c(cccc31)CN(C(=O)c1ccccn1)CC2	none
Cc1[nH]c2ccccc2c1C(c1ccco1)c1c(C)[nH]c2ccccc12	mHTT-CaM PPI inh 55.0
Cc1cc(-c2ccccc2)n(-c2cc(Nc3cccc(C(F)(F)F)c3)ncn2)n1	mHTT-CaM PPI inh 93
O=C(CCCOc1ccc(Cl)cc1Cl)Nc1ccccc1F	none
CCCNC(=O)N1CCN(c2ccccc2CC)C(=O)C1C (centres undefined)	none
COc1ccccc1NC(=O)C1CC(=O)N(CCc2c[nH]c3ccc(Cl)cc23)C1 (centres undefined)	none
CC(=O)c1cccc(Nc2nc(-c3ccc(Cl)c(Cl)c3)cs2)c1	none
CCOc1ccc(/C=C2\Cc3ccccc3C2=O)cc1	none
CC1(C)C(C=C(Cl)Cl)C1C(=O)Nc1cccc([N+](=O)[O-])c1 (centres undefined)	mHTT-CaM PPI inh 72!
O=C1C(=O)N(CCCO)C(c2cccc([N+](=O)[O-])c2)C1=C(O)c1ccccc1 (centres undefined)	none
Cc1ccc(N2CC(C(=O)Nc3nc4ccccc4s3)CC2=O)cc1Cl (centres undefined)	mHTT-CaM PPI inh 55
